Assay results published in the supplement of paper PMC3414501.
Structures can show the parent of a compound that is named as a salt.

The compounds below were run on S. cerevisiae AD1-9 (efflux-pump deficient), vegetative growth in YPD (assay: growth sensitivity score (doubling time z-score vs DMSO controls); higher = slower growth, strongly negative scores also mark growth inhibition (complete suppression), active = hit call of the paper).
In short: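 Rich medium in microtiter plates was seeded with Saccharomyces cerevisiae strains BY4741 and AD1-9 at an OD600 of 0.065, and compounds were added as a 1:100 dilution of DMSO stock. A Tecan GENios reader recorded optical density every 15 min for 24 hours, with eight solvent-only wells in each experiment. Average doubling time was the time to reach a set generation point divided by generation number. The growth sensitivity score was the compound mean minus the solvent-only mean, divided by the solvent-only standard deviation.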

Row | Compound | growth sensitivity score
1 | CC(C)NCC(O)c1ccc(NS(C)(=O)=O)cc1 (stereo not given) [Sotalol hydrochloride] (stock concentration (mM, diluted 1:100): 8.8) | -0.51 (inactive)
2 | C[C@H](CCC(=O)O)[C@H]1CC[C@H]2[C@@H]3C(=O)C[C@@H]4CC(=O)CC[C@]4(C)[C@H]3CC(=O)[C@]12C [Dehydrocholic acid] (stock concentration (mM, diluted 1:100): 10) | -1.13 (inactive)
3 | Nc1nc(Cl)nc2c1ncn2[C@H]1C[C@H](O)[C@@H](CO)O1 [2-Chloro-2-Deoxyadenosine] (stock concentration (mM, diluted 1:100): 10) | -1.81 (inactive)
4 | CCC(=O)NS(=O)(=O)c1ccc(-c2c(-c3ccccc3)noc2C)cc1 [Parecoxib] (stock concentration (mM, diluted 1:100): 9.8) | 0.73 (inactive)
5 | Nc1nc2ccc(Cl)cc2c2nc(-c3ccco3)nn12 (stock concentration (mM, diluted 1:100): 10) | 17.6 (active)
6 | Nc1nc(Cl)nc2c1ncn2[C@@H]1O[C@H](CO)[C@@H](O)[C@H]1O [2-Chloroadenosine] (stock concentration (mM, diluted 1:100): 10) | -1.1 (inactive)
7 | O=c1c(O[C@@H]2O[C@H](CO)[C@@H](O)[C@H](O)[C@H]2O)c(-c2ccc(O)c(O)c2)oc2cc(O)cc(O)c12 [Isoquercetrin] (stock concentration (mM, diluted 1:100): 10) | -0.6 (inactive)
8 | Clc1ccc(CO/N=C(\Cn2ccnc2)c2ccc(Cl)cc2Cl)c(Cl)c1 [Oxiconazole nitrate] (stock concentration (mM, diluted 1:100): 10) | 47.9 (active)
9 | COc1ccc(C(=O)NCc2ccc(OCCN(C)C)cc2)cc1OC [Itopride hydrochloride] (stock concentration (mM, diluted 1:100): 8.2) | -1.3 (inactive)
10 | COc1ccc(CC(C)NCC(O)c2ccc(O)c(NC=O)c2)cc1 (stereo not given) [Formoterol fumarate dihydrate] (stock concentration (mM, diluted 1:100): 7) | -0.7 (inactive)
11 | CC(=O)N1CCN(c2ccc(OCC3COC(Cn4ccnc4)(c4ccc(Cl)cc4Cl)O3)cc2)CC1 (stereo not given) [Ketoconazole] (stock concentration (mM, diluted 1:100): 10) | 155 (active)
12 | Cc1cccc(C)c1NC(=O)C(C)N (stereo not given) [Tocainide] (stock concentration (mM, diluted 1:100): 10) | 1.11 (inactive)
13 | CC(=O)SCC(Cc1ccccc1)C(=O)NCC(=O)OCc1ccccc1 (stereo not given) [Acetorphan] (stock concentration (mM, diluted 1:100): 10) | 22.1 (active)
14 | CSc1nc2cc(Cl)c(Oc3cccc(Cl)c3Cl)cc2[nH]1 [Triclabendazole] (stock concentration (mM, diluted 1:100): 10) | 74.8 (active)
15 | CCOC(=O)C1=C(C)NC(C)=C(C(=O)OC)C1c1cccc([N+](=O)[O-])c1 (stereo not given) [Nitrendipine] (stock concentration (mM, diluted 1:100): 10) | 23.1 (active)
16 | COc1ccccc1OCC(O)CN1CCN(CC(=O)Nc2c(C)cccc2C)CC1 (stereo not given) [Ranolazine dihydrochloride] (stock concentration (mM, diluted 1:100): 8.6) | -1.41 (inactive)
17 | CCOC(=O)OC(C)OC1=C(C(=O)Nc2ccccn2)N(C)S(=O)(=O)c2ccccc21 (stereo not given) [Ampiroxicam] (stock concentration (mM, diluted 1:100): 10) | -0.54 (inactive)
18 | CN(C)CC[C@@H](c1ccc(Br)cc1)c1ccccn1 [Dexbrompheniramine maleate] (stock concentration (mM, diluted 1:100): 7.3) | -0.16 (inactive)
19 | CNNCc1ccc(C(=O)NC(C)C)cc1 [Procarbazine hydrochloride] (stock concentration (mM, diluted 1:100): 8.6) | -0.84 (inactive)
20 | COc1cc(-c2ccc(=O)[nH]n2)ccc1OC(F)F [Zardaverine] (stock concentration (mM, diluted 1:100): 11.7) | 2.67 (active)
21 | O=C1c2c(O)cc(O)cc2OC(c2ccc(O)c(O)c2)C1O (stereo not given) [Taxifolin] (stock concentration (mM, diluted 1:100): 10) | -0.46 (inactive)
22 | Nc1ccn([C@H]2CC[C@@H](CO)O2)c(=O)n1 [Zalcitabine] (stock concentration (mM, diluted 1:100): 10) | -0.86 (inactive)
23 | CCOc1cc(N)c(Cl)cc1C(=O)NCC1CN(Cc2ccc(F)cc2)CCO1 (stereo not given) [Mosapride citrate] (stock concentration (mM, diluted 1:100): 6.9) | 17.2 (active)
24 | CC1CCN(CCCC(=O)c2ccc(F)cc2)CC1 [Metylperon] (stock concentration (mM, diluted 1:100): 10) | 1 (inactive)
25 | CO[C@H]1O[C@@H]2O[C@@]3(C)CC[C@H]4[C@H](C)CC[C@@H]([C@H]1C)[C@@]24OO3 [Artemether] (stock concentration (mM, diluted 1:100): 10) | 9.66 (active)
26 | O=[N+]([O-])c1cccc2cn[nH]c12 [7-Nitroindazole] (stock concentration (mM, diluted 1:100): 10) | -1.05 (inactive)
27 | O=c1ncc(F)c[nH]1 [5-Fluoro-2-Pyrimidone] (stock concentration (mM, diluted 1:100): 10) | -0.92 (inactive)
28 | CC(C)(C)NC(=O)[C@@H]1CN(Cc2cccnc2)CCN1C[C@@H](O)C[C@@H](Cc1ccccc1)C(=O)N[C@H]1c2ccccc2C[C@H]1O [Indinavir sulphate] (stock concentration (mM, diluted 1:100): 8.6) | -2.58
29 | OC[C@H]1O[C@@H](Oc2cc(O)cc(/C=C/c3ccc(O)cc3)c2)[C@H](O)[C@@H](O)[C@@H]1O [Piceid] (stock concentration (mM, diluted 1:100): 10) | 0.32 (inactive)
30 | Cc1c(O)cccc1C(=O)N[C@@H](CSc1ccccc1)[C@H](O)CN1C[C@H]2CCCC[C@H]2C[C@H]1C(=O)NC(C)(C)C [Nelfinavir mesylate] (stock concentration (mM, diluted 1:100): 8.6) | 16.2 (active)
